Results: PubChem BioAssay AID1347172 (National Center for Advancing Translational Sciences (NCATS), 2019)
Results filed as inconclusive are left out. Unmarked numbers belong to inactive results. Calls of active or inactive are those of the source. Calls follow the shape of the dose curve; as a rule, active = well fitted inhibition curve with a large enough effect; inconclusive = small, poorly fitted or top-dose-only effect; inactive = flat fitted curve, though single readings scatter.

Assay: Secondary qRT-PCR qHTS assay for selected Zika virus inhibitors
Details: Vero cells ZIKV infection, NS5 RNA qRT-PCR, 24 h; series mostly up to 32.6 µM; activity change, negative = inhibition: at the top concentration
From the text: Assay Submitters (PI): Avindra Nath, Ph.D., National Institute of Neurological Disorders and Stroke (NINDS), Bethesda, MD Radhakrishnan Padmanabhan, Ph.D., Georgetown University (GU), Washington D.C. Zika Virus causes congenital defects, including microcephaly and is associated with Guillain-Barre syndrome, eningoencephalitis and myelitis in infected adult. […] Using a target-based approach, we hope to establish a screening paradigm to uncover novel, cell-active NS2B-NS3 protease (Zika Virus) specific inhibitors from NCATS' collection of small molecules using qHTS. […] Four assay panel was created to identify potential Zika Virus inhibitors. Namely, (1) GU unlinked NS2B-NS3 AMC tagged protease qHTS, (2) GU unlinked NS2B-NS3 Rhodamine tagged protease qHTS, (3) NINDS linked NS2B-NS3 AMC tagged protease qHTS, (4) NINDS linked NS2B-NS3 Rhodamine tagged protease qHTS. Inhibitors of the Zika virus primary screens are confirmed using qRT-PCR secondary assays, qRT-PCR mCherry orthogonal assay, and qRT-PCR viability counterscreen. Early Translation Branch (ETB) National Center for Advancing Translational Sciences (NCATS), Rockville, MD National Institute of Health (NIH), Bethesda, Maryland
384-well ZIKV qRT-PCR Assay: Vero cells were treated with the indicated compounds at different concentrations, infected with ZIKV (MOI=1) and incubated at 37 degrees C for 3 hours to permit virus invasion. After 3 hr, supernatant was removed, and cells were washed once to remove extracellular virus. After a further 21 hr incubation, infected cells were washed three times with cold PBS (4 degrees C). Plates were then process using the TaqmanGene Expression Cells-to-Ct Kit (ThermoFisher Scientific) following the manufactures protocol. Primers directed to the NS5 sequence (F-[…]; R-GCTCGGCCAATCAGTTCA) along with Taqman probe (FAM-[…]-BHQ; Biosearch Technologies) were used to quantify drug inhibition of viral load. Reactions were run at initial 95 degrees C for 10 min, then 40 cycles of 95 degrees C for 20 sec and 60 degrees C for 40 sec using a LightCycler 480 (Roche). Relative viral copy numbers were generated by normalizing to cells treated with vehicle.

Structure (SMILES) | Potency | activity change, negative = inhibition [%]
O=C(Nc1ccc(Br)cc1)c1cc(Br)cc(Br)c1O | 22.4 µM (active) | 
CN(C)[C@@H]1C(=O)C(C(N)=O)=C(O)[C@@]2(O)C(=O)C3=C(O)c4c(O)cccc4[C@@](C)(O)[C@H]3C[C@@H]12 |  | 7.09
CN(C)[C@@H]1C(=O)C(C(N)=O)=C(O)[C@@]2(O)C(=O)C3=C(O)c4c(O)ccc(Cl)c4[C@@](C)(O)[C@H]3C[C@@H]12 |  | -7.44
C[C@]12CC[C@@H]3c4ccc(OC(=O)N(CCCl)CCCl)cc4CC[C@H]3[C@@H]1CC[C@@H]2O |  | -2.06
Oc1c(Cl)c(Cl)c(Cl)c(Cl)c1Cl |  | -11.8
